# Bioassay records: PubChem BioAssay, several laboratories
# Compounds with a hit are over-represented: about 2.3% of the library has one in this group of screens.
# Mcl1-Noxa inh: Mcl-1/Noxa binding inhibitors, primary screen, biochemical, TR-FRET, 1536-well. 220,000 compounds, 1.5% hits. TR-FRET Mcl-1/Noxa peptide binding, 2 h. Induced myeloid leukemia cell differentiation protein Mcl-1 (Homo sapiens), Q07820. inhibition, % at 21.7 µM. AID 1022, 2008;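 active = compounds that cut the protein-peptide binding signal by more than 50% relative to plate controls in a single-dose test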;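 also: His-tagged Mcl-1 with rhodamine Noxa BH3 peptide and terbium anti-His antibody; 0% = Mcl-1 plus Noxa peptide wells and 100% = peptide-only wells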
# Mcl-1 Bim block: inhibitors of Bim peptide binding to Mcl-1, primary screen, biochemical, bead-based flow cytometry, multiplex; Bim peptide-Mcl-1 binding; Induced myeloid leukemia cell differentiation protein Mcl-1 (Homo sapiens), Q07820; 190,000 compounds, 0.1% hits; inhibition, % at 10 µM; in the data active = inhibition above about 40%;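 also: 0% = no compound tracer wells and 100% = peptide blocker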
# Mcl1-Bid inh: Mcl-1/Bid binding inhibitors, primary screen, biochemical, TR-FRET, 1536-well; Induced myeloid leukemia cell differentiation protein Mcl-1 (Homo sapiens), Q07820; TR-FRET Mcl-1/Bid-Dy647 peptide binding; inhibition, % at 21.7 µM; 220,000 compounds, 0.97% hits;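 active = compounds that cut the binding signal by more than half at the single screening dose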;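 also: His-tagged Mcl-1 with europium anti-His antibody binding Bid BH3 peptide; 0% = Mcl-1 plus peptide wells and 100% = peptide-only wells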
# Bcl-xL primary: inhibitors of human Bcl-xL, primary screen, biochemical, fluorescence polarization, HTS | GST-Bcl-xL / FITC-Bim BH3 peptide fluorescence polarization | inhibition, % at 10.9 µM | 320,000 compounds, 0.7% hits;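 active = inhibition above the mean of all tested compounds plus 3 SD, cutoff set per campaign, cut at about 30% in these data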;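 also: 0% = DMSO wells and 100% = unlabeled Bim-BH3 peptide competitor; inhibitors lower millipolarization by displacing the labeled peptide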
# Target sequence (Q07817 whole entry, looked up): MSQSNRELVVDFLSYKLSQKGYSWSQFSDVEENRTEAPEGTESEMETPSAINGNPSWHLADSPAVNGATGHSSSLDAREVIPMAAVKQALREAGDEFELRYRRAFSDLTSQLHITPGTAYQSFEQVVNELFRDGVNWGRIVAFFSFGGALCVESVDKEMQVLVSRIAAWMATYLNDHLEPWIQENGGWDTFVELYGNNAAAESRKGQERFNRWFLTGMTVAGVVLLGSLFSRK
# GLD-1 TGE inh: GLD-1/TGE RNA complex disruptors, primary screen, biochemical, fluorescence polarization; inhibition, % at 5.96 µM; AID 2280, 2010; 320,000 compounds, 0.44% hits; Female germline-specific tumor suppressor gld-1 (Caenorhabditis elegans), Q17339; purified GLD-1 + fluorescein TGE RNA;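 active = percent inhibition above a per-plate cutoff, the plate mean of test compounds plus 3 SD, cut at about 30% in these data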;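 also: 0% = DMSO wells with GLD-1 and probe and 100% = wells lacking GLD-1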
# MCL1-BIM inh: inhibitors of MCL1 binding to BIM-BH3, primary screen, biochemical, fluorescence polarization; 320,000 compounds, 0.68% hits; GST-MCL1 / FITC-Bim-BH3 fluorescence polarization; inhibition, % at 10.9 µM; Induced myeloid leukemia cell differentiation protein Mcl-1 (Homo sapiens), Q07820;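 active = inhibition above the mean inhibition of all tested compounds plus 3 SD, set per campaign, cut at about 40% in these data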;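 also: 0% = DMSO wells and 100% = unlabeled Bim-BH3 peptide control; higher means more loss of mP so more displacement of Bim peptide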
# * hit, by the source's call; x = no result given.
SMILES,Mcl1-Noxa inh,Mcl-1 Bim block,Mcl1-Bid inh,Bcl-xL primary,GLD-1 TGE inh,MCL1-BIM inh
CC(C(=O)O)n1nc2ccccc2n1 (stereo not drawn),26,-2,71*,0,7,1
O=C1NC(=S)N/C1=C/c1cccn1-c1ccc([N+](=O)[O-])cc1,80*,-4,-42,9,6,14
COc1cccc(CNc2nc3ccc(C)cc3n3cnnc23)c1,-17,x,98*,-1,-5,-4
O=C1CC2CCCN2C=C1I (stereo not drawn),x,x,x,x,12,x
CCOC1=C/C(=C/c2c(N)n3nc(-c4ccccc4)sc3nc2=O)C=CC1=O,89*,-1,-33,x,x,x
O=c1oc2ccccc2cc1-c1nc(-c2cccs2)cs1,1,14,7,-4,139*,6
O=C(CSc1ccc2nnc(-c3ccc(F)cc3)n2n1)NCc1ccco1,62*,-7,-17,5,1,11
CCOc1ccccc1Nc1nc(-c2sc(NC(=O)c3ccc([N+](=O)[O-])cc3)nc2C)cs1,86*,-1,96*,3,-5,5
CCc1ccc(O)c(N=Cc2ccccc2O)c1,2,-2,-16,6,6,2
O=S(=O)(NCC(c1ccco1)N1CCN(c2ccccc2F)CC1)c1ccc2c(c1)OCCO2 (stereo not drawn),-5,-2,-10,4,4,1
O=C(CSc1nnc2scc(-c3ccccc3)n12)N1CCN(Cc2ccccc2)CC1,28,-1,95*,0,1,2
COc1cccc(/C=N/NC(=O)C(=O)N2CCCCCC2)c1O,x,x,x,9,1,8
O=C1C=C(NNC(=O)c2ccccc2Br)CCC1,-2,0,-21,13,69*,17
Nc1nnc(SCC(=O)N2CCN(c3ccccc3)CC2)n1-c1ccccc1,41,0,97*,-4,11,2
Cc1ccc(-n2c(C)nc3oc4ccccc4c(=O)c3c2=O)cc1,65*,0,-8,19,-4,21
Cc1[nH]c(=O)[nH]c(=O)c1NC(=O)c1sc2nc3c(C)cccc3cc2c1N,36,-5,-59,8,-13,14
CCN(CC)CCC(=O)Nc1cccc2c1C(=O)c1ccccc1C2=O,35,x,0,36*,13,29
COc1ccc2[nH]c3c(=O)n(Cc4ccc(C(=O)N5CCC(C(N)=O)CC5)cc4)c(=S)[nH]c3c2c1,61*,0,-156,1,-3,-2
CC(/C=C1\SC(=Nc2cccnc2)NC1=O)=C\c1ccccc1,19,x,8,-5,3,-15
O=C(CCc1ccccc1)NNC(=O)COc1ccccc1Cl,x,x,x,3,7,0
CCc1cc2c(=O)n3c(nc2s1)-c1[nH]c2ccc(OC)cc2c1CC3,10,-1,10,5,2,0
Cc1ccccc1NS(=O)(=O)c1ccc(OCC(=O)N2CCCC2)cc1,58*,-2,4,-1,3,-3
CCOc1ccc(C(=O)C[n+]2cccc3cc(C)ccc32)cc1,x,x,x,35*,-29,45*
Cc1nc2ccc(NC(=O)NC(=O)c3c(Cl)cccc3Cl)cc2o1,-13,x,-7,43*,2,4
Cc1cc(NC(=O)/C(C#N)=C/c2ccco2)n(-c2ccccc2)n1,8,-2,-23,1,7,-2
COCCn1ccc2c(OCC(=O)NCCc3ccccc3)cccc2c1=O,x,x,x,-1,8,2
C=CCn1c(=O)/c(=C2/SC(C)=C(C)N2CC)s/c1=C1/C(=O)N(CC)C(=S)N1c1ccccc1,29,-4,59*,-2,0,-5
CC1(C2CC2)NC(=O)N(CC(=O)Nc2ccc(Cl)c([N+](=O)[O-])c2)C1=O (stereo not drawn),x,x,x,-3,-3,-3
COc1ccc(C(=O)NCc2ccc3c(c2)cc(C)n3C)cc1OC,-8,-1,-53,37*,23,32
